Data: PubChem BioAssay AID434982 (The Scripps Research Institute Molecular Screening Center, 2010)
Hit rate of the full screen: of about 15,000 compounds, about 60 (0.4%) were called active. Cut-off read from the data, not from the text of the source: active = activation above about 2.2%; inactive = the rest. Shown is part of a subset that was picked to be rich in actives.

Assay: agonists of NOTCH signaling (AID 434982)
Conditions: NOTCH signaling luciferase reporter cells, luminescence; at 2.5 µM; active compounds read high
In the case of O=C1/C(=C\c2ccc3c(c2)OCO3)N2CCC1CC2, the activation is reported as 3.83% (active). With CNC(=O)O/N=C(\N)Cc1csc2ccc(Cl)cc12 the activation was 0.88% (inactive). With N#CCN1CCN(c2cccc(Cl)c2)CC1 the activation was 0.33% (inactive). With CN(C)CC1CCCCC1=O (stereo not given) the activation was 0.24% (inactive). For Cc1ccc(Oc2c(C)nc(-c3ccccc3)nc2OC(=O)N(C)C)cc1, the activation was 0.1% (inactive).
